# Activity calls are given as the source filed them. Unless noted, no rule for the calls is given here.
# Legend:
# [1] = compounds binding Alexa647 anti-His antibody – biochemical, small-molecule microarray, 635 nm fluorescence, artefact control for SMM control protein annotation, primary screen (AID 1128); settings: higher = more signal;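 also: score merges feature fluorescence with signal-to-noise for each printed compound spot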
# [2] = test system: Human papillomavirus type 1a E7 protein (residues 1-88); assay: HPV1a E7 small-molecule binders, primary screen, biochemical, small-molecule microarray, residues 1-88, 635 nm (AID 1129); settings: small-molecule microarray binding, fluorescence 635 nm; higher = more signal
# [3] = biological target: Focal adhesion kinase 1 (Homo sapiens) (UniProt Q05397); assay: PTK2 protein binding on printed compound slides – biochemical, small-molecule microarray, 635/667 nm fluorescence, BSA, DTT, primary screen (AID 1130); settings: 635 nm fluorescence, higher = more signal;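 also: composite of spot emission at 667 nm and signal to noise over triplicate slides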
# Chain of Focal adhesion kinase 1 (Homo sapiens) (Q05397 whole entry, looked up): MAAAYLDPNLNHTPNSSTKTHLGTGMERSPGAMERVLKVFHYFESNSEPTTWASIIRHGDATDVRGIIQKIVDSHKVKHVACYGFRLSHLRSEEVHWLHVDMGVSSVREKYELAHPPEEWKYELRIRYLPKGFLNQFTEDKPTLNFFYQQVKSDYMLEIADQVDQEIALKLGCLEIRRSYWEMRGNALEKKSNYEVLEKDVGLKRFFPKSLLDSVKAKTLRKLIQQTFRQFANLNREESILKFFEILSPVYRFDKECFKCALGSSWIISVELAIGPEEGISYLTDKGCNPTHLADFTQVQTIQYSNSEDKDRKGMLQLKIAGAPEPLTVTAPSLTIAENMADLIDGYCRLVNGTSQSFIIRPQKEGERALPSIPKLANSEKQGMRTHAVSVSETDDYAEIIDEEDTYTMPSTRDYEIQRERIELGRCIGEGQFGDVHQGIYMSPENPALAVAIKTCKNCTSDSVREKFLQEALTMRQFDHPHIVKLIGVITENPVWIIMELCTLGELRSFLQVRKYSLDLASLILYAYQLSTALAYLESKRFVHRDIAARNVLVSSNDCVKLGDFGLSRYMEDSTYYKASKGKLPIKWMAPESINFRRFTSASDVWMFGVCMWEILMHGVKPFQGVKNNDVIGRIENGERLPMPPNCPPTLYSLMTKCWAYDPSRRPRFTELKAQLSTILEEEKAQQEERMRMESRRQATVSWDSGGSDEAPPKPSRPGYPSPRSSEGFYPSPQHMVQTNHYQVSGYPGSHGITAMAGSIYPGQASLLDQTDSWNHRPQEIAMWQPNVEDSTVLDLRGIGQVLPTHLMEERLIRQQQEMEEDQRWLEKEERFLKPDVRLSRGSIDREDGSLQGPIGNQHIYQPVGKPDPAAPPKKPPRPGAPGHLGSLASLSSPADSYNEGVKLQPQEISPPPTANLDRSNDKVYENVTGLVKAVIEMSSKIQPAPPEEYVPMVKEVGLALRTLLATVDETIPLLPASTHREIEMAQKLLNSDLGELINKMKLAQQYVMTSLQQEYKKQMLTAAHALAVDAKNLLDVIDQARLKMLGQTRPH
# [4] = test system: Fibrinogen (Alexa647-labelled); assay: Alexa647-fibrinogen binding to printed small molecules – biochemical, small-molecule microarray, 635/667 nm fluorescence, artefact control for SMM control-protein annotation, profiling panel (AID 1131); settings: fibrinogen-A647 binding fluorescence, higher = more signal;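 also: z-score merges 667 nm fluorescence with per-spot signal-to-noise over triplicate slides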
# [5] = biological target: Follistatin (Homo sapiens) (UniProt P19883); assay: FST protein binding to printed compounds – biochemical, small-molecule microarray, 635/667 nm fluorescence, primary screen (AID 1132); settings: 635 nm fluorescence, higher = more signal
# Chain of Follistatin (Homo sapiens) (P19883 whole entry, looked up): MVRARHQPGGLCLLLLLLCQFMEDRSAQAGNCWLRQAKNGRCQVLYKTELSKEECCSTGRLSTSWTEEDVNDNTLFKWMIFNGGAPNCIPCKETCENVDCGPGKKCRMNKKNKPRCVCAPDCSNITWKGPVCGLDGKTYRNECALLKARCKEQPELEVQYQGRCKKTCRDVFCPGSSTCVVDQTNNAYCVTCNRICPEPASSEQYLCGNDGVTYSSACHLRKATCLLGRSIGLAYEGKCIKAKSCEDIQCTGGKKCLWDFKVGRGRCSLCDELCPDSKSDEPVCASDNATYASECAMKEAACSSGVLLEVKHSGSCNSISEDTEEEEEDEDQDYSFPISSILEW
# [6] = biological target: Fibroblast growth factor 2 (Homo sapiens) (UniProt P09038); assay: basic fibroblast growth factor binding to printed compounds – biochemical, small-molecule microarray, 635/667 nm fluorescence, primary screen (AID 1133); settings: FGF2, fluorescence 635/667, higher = more signal
# Chain of Fibroblast growth factor 2 (Homo sapiens) (P09038 whole entry, looked up): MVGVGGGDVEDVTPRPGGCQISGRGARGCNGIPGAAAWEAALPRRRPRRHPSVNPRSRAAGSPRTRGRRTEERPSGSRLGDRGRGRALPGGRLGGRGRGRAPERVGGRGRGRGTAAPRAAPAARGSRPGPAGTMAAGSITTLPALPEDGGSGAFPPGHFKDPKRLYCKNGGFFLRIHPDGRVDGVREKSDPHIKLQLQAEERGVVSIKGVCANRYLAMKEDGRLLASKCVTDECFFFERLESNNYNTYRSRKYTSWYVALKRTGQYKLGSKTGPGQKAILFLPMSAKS
# [7] = JC-1 mitochondrial potential readout, lung cancer cells – cell-based, A549, JC-1 fluorescence, basal, 24 h, 100 nL, profiling panel (AID 1138); settings: higher = more signal;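 also: A549 lung adenocarcinoma cells under basal conditions with no added stimulus; test concentration not given here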
# [8] = test system: Lefty1; assay: Lefty1 protein binding to printed compounds – biochemical, small-molecule microarray, 635/667 nm fluorescence, primary screen (AID 1139); settings: fluorescence 635/667, higher = more signal
# [9] = test system: wheat germ agglutinin (Triticum aestivum), Alexa647-labelled; assay: Alexa647-WGA lectin binding to printed small molecules – biochemical, small-molecule microarray, 635/667 nm fluorescence, artefact control for SMM control-protein annotation, profiling panel (AID 1140); settings: WGA-A647 binding, 635 nm fluorescence, higher = more signal;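 also: score merges 667 nm feature emission with signal to noise over triplicate slides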
# [10] = biological target: Luciferin 4-monooxygenase (Photinus pyralis) (UniProt P08659); assay: inhibition of purified Photinus pyralis luciferase – biochemical, luminescence, purified enzyme, 2006 set, primary screen (AID 1141); settings: purified firefly luciferase, SteadyGlo luminescence, 30 min; higher = more signal, called active from +8 up or from −8 down;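 also: cell-free assay with purified firefly luciferase at 100 ng per well in PBS; test concentration not given here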
# Chain of Luciferin 4-monooxygenase (Photinus pyralis) (P08659 whole entry, looked up): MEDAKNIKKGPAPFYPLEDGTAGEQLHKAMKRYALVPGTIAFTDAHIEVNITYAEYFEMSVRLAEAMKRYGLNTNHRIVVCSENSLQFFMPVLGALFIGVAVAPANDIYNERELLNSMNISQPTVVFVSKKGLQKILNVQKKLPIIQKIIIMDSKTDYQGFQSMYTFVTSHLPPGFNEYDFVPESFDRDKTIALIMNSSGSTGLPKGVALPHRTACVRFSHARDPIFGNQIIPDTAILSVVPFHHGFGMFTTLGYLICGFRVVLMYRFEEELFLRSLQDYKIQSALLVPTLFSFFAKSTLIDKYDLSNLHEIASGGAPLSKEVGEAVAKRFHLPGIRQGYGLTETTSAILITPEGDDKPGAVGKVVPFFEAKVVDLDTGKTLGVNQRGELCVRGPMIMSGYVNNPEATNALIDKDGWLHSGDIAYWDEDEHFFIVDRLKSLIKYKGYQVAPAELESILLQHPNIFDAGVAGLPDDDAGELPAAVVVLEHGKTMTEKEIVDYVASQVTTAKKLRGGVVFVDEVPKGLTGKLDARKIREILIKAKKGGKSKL
# [11] = test system: Wnt5a (protein binding on small-molecule microarray); assay: small molecules binding Wnt5a protein – biophysical, small-molecule microarray, 635/667 nm fluorescence, primary screen (AID 1142); settings: 635 nm fluorescence, higher = more signal;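 also: fluorescence read at 667 nm with signal to noise per printed feature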
# [12] = ATP-based viability of Huh7 replicon cells – cell-based, CellTiter-Glo luminescence, basal, 48 h, cytotoxicity control for HCV replication inhibitor project, primary screen (AID 1143); settings: higher = more signal, called active from +8 up or from −8 down;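 also: Huh7 hepatoma cells carrying a hepatitis C replication reporter with no stimulus; test concentration not given here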
# [13] = Pseudomonas biofilm growth suppression – PAO1 strain, BacTiter-Glo luminescence, LB-PBS, primary screen (AID 1144); settings: P. aeruginosa PAO1 biofilm, 12 h, higher = more signal
# [14] = basal CRE-LacZ reporter activity in PC12 – cell-based, unstimulated, primary screen (AID 1145); settings: no forskolin, luminescence, 4.5 h, higher = more signal, called active from +8 up or from −8 down
# [15] = forskolin-driven CRE-LacZ activity in PC12 – cell-based, CRE-LacZ reporter, forskolin-stimulated, primary screen (AID 1146); settings: luminescence, 4.5 h, higher = more signal, called active from +8 up or from −8 down;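 also: PC12 cells with 6xCRE LacZ reporter stimulated by forskolin 10 µM; beta-galactosidase reporter signal reflecting CREB driven transcription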
# [16] = biological target: Streptavidin (Streptomyces avidinii) (UniProt P22629); assay: compounds binding control protein streptavidin – biophysical, small-molecule microarray, 635/667 nm fluorescence, artefact control for SMM compound annotation, primary screen (AID 1147); settings: higher = more signal;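 also: signal reflects streptavidin binding to arrayed compounds as a control protein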
# Chain of Streptavidin (Streptomyces avidinii) (P22629 whole entry, looked up): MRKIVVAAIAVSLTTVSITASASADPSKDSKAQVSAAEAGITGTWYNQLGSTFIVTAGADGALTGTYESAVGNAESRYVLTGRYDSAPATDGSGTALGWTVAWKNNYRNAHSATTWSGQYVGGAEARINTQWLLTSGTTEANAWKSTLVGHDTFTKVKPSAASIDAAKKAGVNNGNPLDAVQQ
# [17] = probe aInhba binding on compound microarray – biochemical, small-molecule microarray, 635/667 nm fluorescence, primary screen (AID 1148); settings: higher = more signal;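 also: score merges 667nm spot fluorescence with signal-to-noise for antibody binding to printed compounds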
# [18] = biological target: Torsin-1A (Homo sapiens) (UniProt O14656); assay: TOR1A wild-type binding on microarray – cell lysate, small-molecule microarray, lysate, 635/667 nm, primary screen (AID 1149); settings: COS7 hTOR1A-WT lysate, 635 nm fluorescence, higher = more signal
# Chain of Torsin-1A (Homo sapiens) (O14656 whole entry, looked up): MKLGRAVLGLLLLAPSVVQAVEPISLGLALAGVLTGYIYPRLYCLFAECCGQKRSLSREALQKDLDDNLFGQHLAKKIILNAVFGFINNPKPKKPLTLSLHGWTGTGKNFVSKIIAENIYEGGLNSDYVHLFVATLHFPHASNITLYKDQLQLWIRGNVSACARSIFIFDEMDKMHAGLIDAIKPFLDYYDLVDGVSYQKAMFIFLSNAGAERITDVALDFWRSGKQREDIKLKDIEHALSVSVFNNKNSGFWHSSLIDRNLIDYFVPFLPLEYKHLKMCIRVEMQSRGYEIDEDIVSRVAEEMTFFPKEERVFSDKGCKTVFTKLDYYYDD
# [19] = biological target: Torsin-1A (Homo sapiens) (UniProt O14656); assay: torsin A mutant lysate binding on microarrays – cell lysate, small-molecule microarray, COS7 lysate, 635/667 nm fluorescence, primary screen (AID 1150); settings: COS7 hTOR1A mutant lysate, 635 nm fluorescence, higher = more signal;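 also: score pools 667 nm emission and signal to noise measuring lysate protein binding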
# [20] = test system: Sonic hedgehog protein (Shh); assay: Sonic hedgehog microarray binding compounds – biochemical, small-molecule microarray, 635/667 nm fluorescence, primary screen (AID 1151); settings: 635 nm fluorescence, higher = more signal;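 also: Shh protein binding to compounds spotted on small-molecule microarray slides; score combines spot fluorescence intensity with signal-to-noise across triplicate slides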
SMILES,composite z-score [1],composite z-score [2],composite z-score [3],composite z-score [4],composite z-score [5],composite z-score [6],z-score [7],composite z-score [8],composite z-score [9],z-score [10],composite z-score [11],z-score [12],z-score [13],z-score [14],z-score [15],composite z-score [16],composite z-score [17],composite z-score [18],composite z-score [19],composite z-score [20]
C=CCN1C(=O)[C@@]2(Cc3ccccc31)N=C(c1ccc(OCCCO)cc1)O[C@H]2c1ccccc1,2.49,1.19,1.02,0.039,1.35,0.988,1.1,0.368,0.495,-2.65 (inactive),0.344,-3.53 (inactive),-0.144 (inactive),0.47 (inactive),-1.81 (inactive),0.0866,0.195,0.698,0.855,1.14
CC1(C)[C@@H]2CC(C(O)C3C=CC4C(=O)N(c5ccccc5)C(=O)C4N3Nc3ccc([N+](=O)[O-])cc3)=C[C@H]1C2 (stereo not given in full),1.11,1.27,0.368,1.04,1.16,0.488,-1.25,0.619,0.728,0.285 (inactive),0.909,-1.2 (inactive),-0.88 (inactive),0.323 (inactive),0.617 (inactive),1.18,0.0179,1.18,0.537,0.808
O=C1c2ccccc2[C@](Cc2ccccc2I)(C(=O)NCCN2CCOCC2)[C@H](c2ccc(CO)cc2)N1Cc1ccccc1Cl,2.09,1.16,0.0936,0.929,1,1.23,1.87,0.526,1.08,-0.593 (inactive),0.66,-2.57 (inactive),0.825 (inactive),-0.0512 (inactive),-1.01 (inactive),0.851,0.62,0.442,0.244,1.43
NCCCCCCNC(=O)[C@@H]1C[C@@H]2C(=O)NCC(=O)N2[C@@H]1c1ccc(O)cc1,1.2,1.14,0.183,0.971,1.46,1.62,-0.614,1.63,0.846,1.14 (inactive),0.387,-0.402 (inactive),-2.2 (inactive),-1.07 (inactive),0.0413 (inactive),0.718,-0.104,1.3,0.665,2.18
COc1ccc(CCNC(=O)[C@@]2(C)c3ccccc3C(=O)N(C(C)C)[C@H]2c2ccc(CO)cc2)cc1,1.63,1.19,-0.0743,0.0931,0.674,0.493,0.537,0.826,0.544,-1.19 (inactive),0.435,-1.03 (inactive),1.08 (inactive),0.827 (inactive),0.727 (inactive),0.454,-0.102,0.0534,-0.176,0.794
